According to PubChem BioAssay (NCI):
This is part of a sample that, as a whole, favours compounds with a hit. Of some 79,000 tested, about 15% had one in any assay. Cut-off read from the data, not from the text of the source: active = growth inhibition above about 70%; inactive = the rest.

How the values were obtained:
[1] = NCI Yeast Anticancer Drug Screen. Data for the rad50 strain (AID 155);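 note: 0% = growth of vehicle-only cultures of the same strain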; conditions: S. cerevisiae rad50 strain growth inhibition; at 50.0 µM; stronger effect = higher value
Outline: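 Compounds were tested on a yeast strain with an engineered DNA damage repair alteration; the reported value is growth inhibition normalised to vehicle treatment.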

[2] = NCI Yeast Anticancer Drug Screen. Data for the mec2-1 strain (AID 157); conditions: S. cerevisiae mec2-1 strain, at 50.0 µM, stronger effect = higher value
Outline: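 Vehicle-treated cultures served as reference for growth inhibition of compound-exposed mec2-1 yeast.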

[3] = NCI Yeast Anticancer Drug Screen. Data for the sgs1 mgt1 strain (AID 161);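 note: 0% = growth of cultures given vehicle only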; conditions: S. cerevisiae sgs1 mgt1 strain, at 50.0 µM, stronger effect = higher value
Outline: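 Test agents were incubated with a DNA-repair-mutant yeast strain. Growth was then read and compared against vehicle-treated controls.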

[4] = NCI Yeast Anticancer Drug Screen. Data for the cln2 rad14 strain (AID 165);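 note: 0% = growth equal to vehicle treated cultures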; conditions: S. cerevisiae cln2 rad14 strain, at 50.0 µM, stronger effect = higher value
Outline: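 Each compound was tested on cln2 rad14 yeast. Inhibition of growth was calculated against vehicle-exposed controls.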

[5] = NCI Yeast Anticancer Drug Screen. Data for the bub3 strain (AID 167); conditions: S. cerevisiae bub3 mutant strain, at 50.0 µM, stronger effect = higher value
Outline: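 Growth of a checkpoint-deficient yeast mutant is measured after compound exposure. Values represent inhibition relative to vehicle.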

[6] = NCI Yeast Anticancer Drug Screen. Data for the mlh1 rad18 strain (AID 175); conditions: S. cerevisiae mlh1 rad18 strain growth inhibition; at 50.0 µM; stronger effect = higher value
Outline: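 Vehicle-treated cultures served as the reference for growth inhibition in a yeast strain carrying DNA damage repair alterations exposed to each compound.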

Measured: growth inhibition

O=C(Nc1cc(C(=O)Nc2cccc(S(=O)(=O)O)c2)cc(C(=O)Nc2cccc(S(=O)(=O)O)c2)c1)c1cccc(C(=O)Nc2cc(C(=O)Nc3cccc(S(=O)(=O)O)c3)cc(C(=O)Nc3cccc(S(=O)(=O)O)c3)c2)c1
inactive: [1] -0.1% | [2] -0.1% | [3] -15.4% | [4] 3.4% | [5] 4.8% | [6] -5.55%

Cc1ccc(S(=O)(=O)OC(c2ccc(Cl)cc2Cl)C2OC(=O)c3ccccc32)cc1 (stereo unspecified)
inactive: [1] 23.3% | [2] -12.4% | [3] 16.9% | [4] 24.7% | [5] 15% | [6] 21.4%

CN(NC(=O)Nc1cccc2ccccc12)c1ccccc1
inactive: [1] -4.7% | [2] -16.2% | [3] 14.7% | [4] -63.8% | [5] 1.65% | [6] -6.85%

Cn1c2c(c(=O)n(C)c1=O)C(=Nc1ccccc1)C(=O)N2
inactive: [1] 0.2% | [2] 9.25% | [3] 7.2% | [4] -38.3% | [5] 1.65% | [6] 14.3%

OCCC(CO)Cc1ccc2c(c1)OCO2 (stereo unspecified)
inactive: [1] -26.7% | [2] 2.75% | [3] 9.3% | [4] 10.4% | [5] -14.2% | [6] -36.3%

CCCCNC(=O)NCCCC
inactive: [1] 5.85% | [2] 3.6% | [3] -5.75% | [4] -4.5% | [5] -2.65% | [6] -0.15%

O=C(O)c1ccccc1Nc1ccccc1
inactive: [1] 5.75% | [2] -22.1% | [3] 3.8% | [4] -22.4% | [5] -0.75% | [6] -10%

CC(C)(C)OC(=O)NCCCCC(NC(=O)OC(C)(C)C)C(=O)O (stereo unspecified)
inactive: [1] 3.65% | [2] 8.55% | [3] 9.7% | [4] 2.8% | [5] 5.95% | [6] -8.65%

CC(=O)c1ccc[cH-]1.[Fe+2].c1cc[cH-]c1
inactive: [1] 13.5% | [2] 9.75% | [3] 12.9% | [4] 4.25% | [5] 23.2% | [6] 11.3%

CC(C)CCNC(=O)CS(=O)(=O)c1ccc(N)cc1
inactive: [1] -2.15% | [2] -3.05% | [3] -11.9% | [4] -34.2% | [5] -23.1% | [6] -8.55%

CC12CCC(=O)C3C1CCCC32
inactive: [1] -0.45% | [2] -6.2% | [3] -13.9% | [4] 1.2% | [5] -2.15% | [6] -21.6%

CC1(c2ccccc2)OCCCO1
inactive: [1] -11.3% | [2] -7.15% | [3] -10.8% | [4] 0.65% | [5] -2.5% | [6] -0.8%

COC(=O)c1ccc(Cl)cc1OCC(=O)Nc1ccccc1
inactive: [1] -29.1% | [2] -0.55% | [3] -12.2% | [4] -27.7% | [5] -4.6% | [6] -3.65%

CCCCCCC(C)CC(=O)O (stereo unspecified)
inactive: [1] -4.7% | [2] -3.85% | [3] 0% | [4] -59% | [5] -7.2% | [6] -21%

CCCCCCC(/C=C/c1ccc(Cl)c(Cl)c1)=N\Nc1ccccc1
inactive: [1] 3.55% | [2] -15.9% | [3] 14.8% | [4] -19.7% | [5] -4.3% | [6] -12.3%

CNC(=O)Nc1cc(C)ccc1Cl
inactive: [1] -0.9% | [2] -6.05% | [3] -8.55% | [4] -70% | [5] 1.15% | [6] -6.7%

O=C1C(=C(c2ccc([N+](=O)[O-])cc2)N2CCOCC2)C(=O)c2ccccc21
inactive: [1] 8.9% | [2] 0.4% | [3] 6.45% | [4] -30.9% | [5] 1.75% | [6] 10.3%

O=[N+]([O-])c1nccn1CCC[n+]1cccc2ccccc21
inactive: [1] -38.6% | [2] -17.2% | [3] -14.2% | [4] -14.9% | [5] -19.9% | [6] -13.4%

O=C(Nc1cc(NC(=O)n2nnc3ccccc32)c(Br)cc1Br)n1nnc2ccccc21
inactive: [1] 51.4% | [2] 25% | [3] 27.2% | [4] 24.2% | [5] 2.15% | [6] 27.8%

COC(=O)C1(CC(=O)c2cc(Cl)ccc2Cl)NC(=S)NC(=O)C1C#N (stereo unspecified)
inactive: [1] 19.9% | [2] -9.1% | [3] -8.15% | [4] 30.5% | [5] -6.75% | [6] 2.1%

Cc1ccc(N=N/C(=N/NC(=O)c2cc(Cl)ccc2C(=O)c2ccccc2)c2ccc(N(CCC#N)CCC#N)cc2C)cc1
inactive: [1] -8.5% | [2] 2.5% | [3] -18.5% | [4] -2.1% | [5] -23.6% | [6] 5.2%

CN(C(=O)C(Cl)Cl)c1ccc(-c2csc(Cc3ccccc3)n2)cc1
inactive: [1] 38.7% | [2] 6.3% | [3] 1.05% | [4] 7.05% | [5] 34.8% | [6] 28.2%

NC(CCC(=O)Nc1cccc2ccccc12)C(=O)O (stereo unspecified)
inactive: [1] 27.6% | [2] 1.65% | [3] 16.5% | [4] 12.4% | [5] 17.2% | [6] -3.15%

O=[N+]([O-])c1cc2c(cc1Cl)C1C(C3C2C2(Cl)C(Cl)=C(Cl)C3(Cl)C2(Cl)Cl)C2(Cl)C(Cl)=C(Cl)C1(Cl)C2(Cl)Cl (stereo unspecified)
inactive: [1] 24.4% | [2] 9.6% | [3] 30.2% | [4] 24.2% | [5] 20.6% | [6] 18%

Nc1scc[n+]1CCC(=O)[O-]
inactive: [1] -10.1% | [2] 0.75% | [3] 3.4% | [4] -13.2% | [5] -2.75% | [6] -15.8%

N#C/C(=C\N1CC(=O)NC1=S)C(N)=O
inactive: [1] -79.8% | [2] -12.6% | [3] -30.9% | [4] -22.1% | [5] -23.2% | [6] -69.5%

Nc1ccc(S(=O)(=O)NC(=O)c2ccccc2)cc1
inactive: [1] 12.8% | [2] -7% | [3] 10.1% | [4] -26.9% | [5] -3% | [6] 0.2%

Cc1ccc([N+](=O)[O-])c2c(NCCNC(=O)Cn3ccnc3[N+](=O)[O-])ccnc12
inactive: [1] 15.8% | [2] 4.3% | [3] 8.25% | [4] -0.7% | [5] 16.4% | [6] 12.3%

N#CCc1ccccc1S(=O)(=O)O
inactive: [1] 13.3% | [2] -0.75% | [3] -3.45% | [4] -9.75% | [5] 5.05% | [6] 0.25%

Oc1ccc2c(c1)CCC2
inactive: [1] 25% | [2] -1.95% | [3] -1.3% | [4] 8% | [5] -10.8% | [6] -19.6%

Clc1ccc(C2SC=Cc3ccccc32)cc1 (stereo unspecified)
inactive: [1] 53.8% | [2] 33.8% | [3] 47.6% | [4] 5.9% | [5] 49.8% | [6] 37.7%

O=[N+]([O-])c1cccc(S(=O)(=O)SSS(=O)(=O)c2cccc([N+](=O)[O-])c2)c1
inactive: [1] 16.6% | [2] 18.1% | [3] 55.9% | [4] 20.8% | [5] 5.75% | [6] 28.2%

Cc1cccc(C)c1N=Nc1sc(N)nc1C
inactive: [1] 20.4% | [2] 10.6% | [3] 6.65% | [4] -29.9% | [5] -9.65% | [6] 22.9%

N#CC1=C2CCCC(C#N)=C2CCC1
inactive: [1] 0.95% | [2] -1% | [3] -4.55% | [4] -40.1% | [5] -21.3% | [6] -13.8%

CCN(CC)CCNCc1c[nH]c(=S)[nH]c1=O
inactive: [1] -7.25% | [2] -1% | [3] -19.4% | [4] -1.05% | [5] 1.35% | [6] -9.45%

CCCCCCCC1CCCC1=O (stereo unspecified)
inactive: [1] -32.1% | [2] -53.6% | [3] -37.8% | [4] 5.7% | [5] -31.8% | [6] -0.8%

COc1ccc2ccccc2c1NC(C)=O
inactive: [1] 0.2% | [2] 5.95% | [3] -0.7% | [4] -21.8% | [5] -1.6% | [6] -10.5%

Nn1c(=O)[nH]c2ncn(Cc3ccccc3)c2c1=O
inactive: [1] 4.3% | [2] -21.9% | [3] 9.2% | [4] 16.9% | [5] -3% | [6] 3.35%

O=C(CN1CCC(O)(c2ccc(F)cc2)CC1)N1CCN(C/C=C/c2ccccc2)CC1
inactive: [1] 42% | [2] 7.1% | [3] 9.8% | [4] 22.6% | [5] -1.7% | [6] 20.8%

COc1cccc(NC(=O)CC(=O)N2N=C(N(CCC#N)c3ccc(Cl)cc3)CC2c2ccccc2)c1 (stereo unspecified)
inactive: [1] 19.1% | [2] -4.2% | [3] 19.1% | [4] 8.9% | [5] -0.15% | [6] -0.75%

O=C1NC(Cc2cccc(I)c2)C(=O)N1c1ccccc1 (stereo unspecified)
inactive: [1] 37.3% | [2] 3.1% | [3] 31.9% | [4] 28.8% | [5] 16.4% | [6] 29.4%
